The list is not random: actives were taken first. Their share in the collection is about 6.5%.
TGFb inhibitor = inhibitors of TGF-b signaling; HepG2 CAGA-GFP TGF-b/SMAD3 reporter, GFP fluorescence, 18 h; TGF-beta stimulated, 500 pg/mL final; Potency, µM (titrated, usually from 46.1 µM), inactives show at the top dose activity, negative = inhibition, usual class: inhibitors; actives 1.2% (n = 410,000); AID 588855; note: potency is the fitted concentration of half-maximal effect; % is set by controls: 0 for no effect and ±100 for the full control effect; nearly all actives have a fitted effect of over 65% in size
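Using HEPG2 CAGA-GFP reporter cells at 1000 cells/well, we pinned test compounds, stimulated with recombinant TGF-beta (500 pg/mL final) and measured total well GFP after 18 h.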
HepG2 tox-1 = counter-screen for TGF-b inhibitors: cytotoxicity in HepG2 cells | HepG2 CAGA-GFP viability, ATP luminescence, 18 h | Potency, µM (highest dose often 46.1 µM), without a hit: at the top dose activity change, negative = cytotoxicity, hits mostly cytotoxic | actives 0.76% (n = 410,000) | AID 588856; note: potency is the fitted concentration of half-maximal effect
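HepG2 CAGA-GFP cells (1000/well, DMEM with 1% FBS) received compound, then TGF-beta at 500 pg/mL final, and were incubated 18 hours at 37 degrees C. Viability was read by CellTiter-Glo luminescence. Media-only wells were set as complete cell-killing and DMSO as no toxicity.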
Giardia killer = Giardia lamblia killing; actives 0.15% (n = 340,000); Giardia lamblia trophozoite viability; activity change, % at 7.66 µM, hits read low; in the data active = activity change below about -80%; inconclusive = between about -30% and that limit;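 note: parasites exposed to compound for two days anaerobically before the ATP read; % is set by controls: 0 for no effect and ±100 for the full control effect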
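Giardia lamblia trophozoites (100 cells/well) were incubated with compounds for 48 h at 37 deg C under anaerobic conditions. Viability was read as ATP content by one-step luminescence after 15-30 min at room temperature.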
IL1B secr inh = inflammasome signaling inhibition, IL-1 beta readout; THP-1 LPS/ATP IL-1B secretion, AlphaLISA, 16 h; hits give low values; activity change, % at 57.5 µM; actives 4.7% (n = 360,000); in the data active = activity change below about -50%; inconclusive = mostly about -30% to -49%; note: % is set by controls: 0 for no effect and ±100 for the full control effect
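THP-1 cells pretreated 1 hr with compounds (up to 57.5 uM final), then stimulated with LPS (250 ng/mL final) plus ATP (1.25 mM final); secreted IL-1B measured by AlphaLISA after 16 hr, decreased signal indicating inhibition.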
HT1080 IDH1KD tx = HT-1080 IDH1 knockdown cell toxicity (counter line); actives 2% (n = 360,000); Potency, µM (highest dose often 46.1 µM), without a hit: at the top dose activity, negative = toxicity, actives largely listed as cytotoxic; AID 686971; HT-1080 IDH1 knockdown viability, ATP luminescence, 48 h;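 note: potency is the fitted concentration of half-maximal effect; 0% = DMSO wells and -100% = cell-free medium wells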
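Knockdown cells (IDH1KD HT-1080) received compounds 2 h after plating at 750 cells/well and were kept 48 h at 37 °C in 5% FBS RPMI. A CellTiter-Glo luminescence read gave % activity for curve fitting.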
HT1080NT lethal = kills 2HG-producing HT-1080-NT fibrosarcoma cells. HT-1080-NT fibrosarcoma viability, CellTiter-Glo ATP luminescence, 48 h. Potency, µM (series often up to 46.1 µM), for inactives: top-dose activity, negative = less viability, usual class: cytotoxic. actives 1.6% (n = 360,000). AID 686970;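 note: NT is the 2HG producing partner of a matched IDH1 knockdown line; potency is the fitted concentration of half-maximal effect; 0% = DMSO-treated cells and -100% = media-only wells without cells; nearly all actives have a fitted effect of over 55% in size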
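Toxicity toward the 2HG-producing NT line was scored as %Activity, normalised to DMSO and no-cell wells, from CellTiter-Glo luminescence after 48 hours' treatment.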
TGFb CAGA inh = confirmation of TGF-b signaling inhibitors in HepG2 reporter cells. AID 720534. HepG2 CAGA-GFP TGF-b reporter, GFP fluorescence, 18 h; cells stimulated with TGF-beta, 500 pg/mL. shares compounds with TGFb inhibitor. actives 63% (n = 1,600). Potency, µM (top dose mostly 46.1 µM), without a hit: at the highest dose activity, negative = inhibition, actives largely listed as inhibitors; note: potency is the fitted concentration of half-maximal effect; % is set by controls: 0 for no effect and ±100 for the full control effect; nearly all actives have a fitted effect of over 65% in size
HepG2 tox-2 = HepG2 cytotoxicity, TGF-b inhibitor counterscreen. HepG2 CAGA-GFP viability, ATP luminescence, 18 h; cells stimulated with TGF-beta, 500 pg/mL. shares compounds with TGFb inhibitor. actives 27% (n = 1,600). Potency, µM (highest dose often 46.1 µM), inactives show at the highest dose activity, negative = cytotoxicity, actives largely listed as inhibitors; note: potency is the fitted concentration of half-maximal effect; % is set by controls: 0 for no effect and ±100 for the full control effect; nearly all actives have a fitted effect of over 70% in size
TGFb CCL64 inh = blocks TGF-b signaling in CCL64 reporter cells | Potency, µM (series often up to 46.1 µM), for inactives: at the highest dose activity, negative = inhibition, actives largely listed as inhibitors | shares compounds with TGFb inhibitor | actives 41% (n = 1,600) | AID 720536 | CCL64 CAGA-GFP reporter, TGF-b stimulated, GFP fluorescence, 18 h; note: potency is the fitted concentration of half-maximal effect; nearly all actives have a fitted effect of over 65% in size
COP TGFb inh = blocks TGF-b signaling in HepG2 COP reporter; shares compounds with TGFb inhibitor; HepG2 COP-GFP TGF-b reporter, GFP fluorescence, 18 h; cells stimulated by added recombinant TGF-beta; Potency, µM (top dose mostly 46.1 µM), for inactives: at the top dose activity, negative = inhibition, hits mostly inhibitors; actives 3% (n = 1,600); note: potency is the fitted concentration of half-maximal effect; nearly all actives have a fitted effect of over 70% in size
Numbers without * were called inactive; ? = inconclusive; · = no result shown; [ ] = dose if it differs, or a comment. Unless noted, calls come from the whole dose curve; as a rule, active = well fitted curve in the direction sought with a large enough effect; inconclusive = small, poorly fitted or top-dose-only effect, or another doubt; inactive = no such curve, though single readings can be large; an effect the other way counts as inactive or inconclusive.

SMILES	TGFb inhibitor	HepG2 tox-1	Giardia killer	IL1B secr inh	HT1080 IDH1KD tx	HT1080NT lethal	TGFb CAGA inh	HepG2 tox-2	TGFb CCL64 inh	COP TGFb inh
CCc1ccc(C(=O)CSc2nnc(C3CC3)n2C2CC2)cc1	11%	5%	-15	-13	24%	8%	·	·	·	·
O=[N+]([O-])c1cnc(Sc2ccncn2)s1	2.2µM*	-109%	17	-71*	16µM*	5.8µM*	3.7µM*	2.9µM*	2.1µM*	3.7µM*
Cc1ccc(-c2cn3cccc(C)c3n2)cc1	?	-20%	-13	17	-21%	-7%	·	·	·	·
CC(=O)c1ccc(-c2cnc3c(NC=O)cc(-c4ccccc4Oc4ccccc4)cn23)cc1	11µM*	-15%	·	-15	?	?	?	-18%	?	54%
CC1CCCC(C)N1S(=O)(=O)c1ccc(S(=O)(=O)N2CCOCC2)cc1 (stereo unspecified)	0%	-5%	-29	-17	12%	10%	·	·	·	·
CCN(CC)S(=O)(=O)c1cccc(NC(=O)c2ccc(-n3nc(C)cc3C)cc2)c1	7.9µM*	-1%	-20	?	0%	-6%	?	-18%	-1%	-9%
COc1ccc(NCc2nc3ccccc3n2CCOc2ccc(C)cc2)cc1	14µM*	-32%	-17	-95*	?	18µM*	13µM*	?	8.2µM*	40%
Cc1ccc(S(=O)(=O)NCCCCCCNS(=O)(=O)c2ccc(C)cc2)cc1	?	-32%	·	-28	-5%	-18%	·	·	·	·
Oc1ccccc1-c1n[nH]c(-c2ccccc2O)n1	2.8µM*	-61%	-5	-3	?	?	?	?	?	4%
Cc1onc(-c2c(F)cccc2Cl)c1C(=O)Nc1nnc(C(F)(F)F)s1	18µM*	-26%	-11	?	?	?	21µM*	?	?	35%
O=C(COC(=O)c1nc(Cl)ccc1Cl)NC(=O)c1ccccc1	-1%	-10%	-20	43	10%	10%	·	·	·	·
O=C(NCC1CCCO1)c1cc2ccccc2o1 (stereo unspecified)	-2%	-7%	9	18	15%	-3%	·	·	·	·
Cc1ccc(-n2nc3c(N4CCC(C(=O)NCCC(C)C)CC4)nnc(C)c3c2C)cc1	?	-9%	·	·	·	·	·	·	·	·
CN(Cc1ccccc1)S(=O)(=O)c1ccc(NC(=S)NC(=O)C2CCCCC2)cc1	13µM*	-1%	-1	37	-27%	-5%	33µM*	?	14%	19%
O=C(N/N=C/c1ccoc1)c1ccccc1Br	29%	19%	-8	2	8%	7%	·	·	·	·
COC(=O)c1cc2occc2n1CC(=O)Nc1ccc(OC)c(OC)c1	-4%	12%	-7	0	0%	-1%	·	·	·	·
N/C(=N\OC(=O)c1ccccc1)c1ccccn1	3%	-49%	-5	4	?	?	·	·	·	·
CC1CC(C)CN(C(=O)C2CCN(S(=O)(=O)c3cccc4cccnc34)CC2)C1 (stereo unspecified)	2%	0%	2	1	0%	10%	·	·	·	·
COc1cc(OC)cc(C(=O)NC(C)c2ccc(Br)cc2)c1 (stereo unspecified)	4%	-6%	-15	0	-18%	-5%	·	·	·	·
OCCCNc1c2ccccc2nc2ccccc12	4.5µM*	23%	7	-104*	12µM*	23µM*	13µM*	13µM*	?	25%
Oc1ccc(C[C@H]2CNC(=S)N2CC2CCCN2C[C@H](Cc2ccc(O)cc2)N2C[C@H](Cc3ccc(O)cc3)N(CC3CCCCCC3)C2=S)cc1 (stereo partly specified)	7.9µM*	-10%	-22	?	?	?	16µM*	?	3.3µM*	13%
CCOC1=CC2=C(C(=O)C(Cl)=CC2=O)[C@@H]2CN(S(=O)(=O)c3ccc(C)cc3)[C@@H](c3ccccc3)[C@H]12	11µM*	-28%	·	0	?	?	4.1µM*	?	5.2µM*	17%
CC(=O)Nc1ccc(NC(=O)C(C)Oc2ccccc2C(=O)NCc2ccccc2)cc1 (stereo unspecified)	7%	1%	0	-9	-3%	-9%	·	·	·	·
O=C(Nc1cccnc1)c1ccc([N+](=O)[O-])s1	10µM*	11µM*	-87*	-2	?	?	15µM*	23µM*	?	?
Cc1oc(-c2cc(F)ccc2F)nc1CN1CCN(c2cnccn2)CC1	16%	-9%	-9	5	11%	8%	·	·	·	·
COc1ccc(NC(=O)N(C)C[C@H]2Oc3c(NC(=O)c4nc5ccccc5s4)cccc3C(=O)N([C@@H](C)CO)C[C@H]2C)cc1	11µM*	-6%	12	-16	-3%	-15%	?	-22%	18µM*	38%
COc1ccc(Nc2nccc(-c3cccc(N)c3)n2)cc1	10µM*	-11%	?	-87*	?	?	8.2µM*	5.8µM*	8.2µM*	43%
COC(=O)c1cc(NS(=O)(=O)c2ccc(OC)c(OC)c2)ccc1Cl	-2%	-4%	10	25	-5%	-5%	·	·	·	·
C=CCn1c(N)c(C(=O)OC(C)(C)C)c2nc3ccccc3nc21	-7%	-11%	30	?	-3%	3%	·	·	·	·
